In the supplement of paper PMC9446081:
The campaign covered roughly 39,000 compounds. About 220 (0.56%) showed activity. The full list was thinned out, with actives kept by preference.

Each molecule was assayed on Escherichia coli K-12 BW25113 (assay: relative growth (OD600 normalised to plate interquartile mean) (fraction); higher = less growth inhibition, active = 0.2 or less). Conditions: 50 µM; LB; incubation time: overnight (16-24 h).
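Further: Wild-type cells incubated without shaking, value is the mean of two biological replicates.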

Structure (SMILES) | relative growth
C[C@@H]1CN([C@H](C)CO)S(=O)(=O)c2ccc(Br)cc2O[C@@H]1CN(C)C(=O)NC1CCCC1 | 0.989 (inactive)
Cl.Nc1ccn(C2OC(CO)C(O)C2(F)F)c(=O)n1 (centres undefined) | 1.09 (inactive)
Cc1cn([C@H]2C[C@@H](NC(=O)C(C)(C)C)[C@@H](CO)O2)c(=O)[nH]c1=O | 1.02 (inactive)
O=C1C=CC(=O)N1 | 0.0291 (active)
CNC(=O)CN1CCOC[C@@]2(C1)CN(C(=O)c1ccn[nH]1)CCO2 | 0.952 (inactive)
C=CC1=C(C(=O)O)N2C(=O)[C@@H](NC(=O)/C(=N\O)c3csc(N)n3)[C@H]2SC1 | 0.0321 (active)
Cc1ccc(S(=O)(=O)N(C)C[C@@H]2Oc3c(NC(=O)c4ccncc4)cccc3C(=O)N([C@@H](C)CO)C[C@H]2C)cc1 | 0.999 (inactive)
CN(C)[C@@H]1C(=O)[C@@H](C(N)=O)C(=O)[C@@]2(O)C(=O)[C@@H]3C(=O)c4c(O)c(NC(=O)CN5CCCC5)cc(F)c4C[C@H]3C[C@@H]12 | 0.0357 (active)
COc1cc2c(cc1OC)CN(CCc1ccc(NC(=O)c3cc(OC)c(OC)cc3NC(=O)c3cnc4ccccc4c3)cc1)CC2 | 0.965 (inactive)
COc1cc(O)cc(OC)c1OC | 1.1 (inactive)
COc1ccc(CN(C)C[C@H]2Oc3ccc(NC(=O)Nc4ccc(C(F)(F)F)cc4)cc3CC(=O)N([C@@H](C)CO)C[C@H]2C)cc1 | 0.99 (inactive)
Nc1ncn([C@@H]2O[C@H](CO)[C@@H](O)[C@H]2O)c(=O)n1 | 0.458 (inactive)
C[C@@H]1CN([C@@H](C)CO)C(=O)c2cc(NS(=O)(=O)c3cn(C)cn3)ccc2O[C@@H]1CN(C)Cc1ccncc1 | 0.994 (inactive)
Cc1noc(C)c1NC(=O)N(C)C[C@H]1Oc2ccc(NC(=O)Nc3ccc(C(F)(F)F)cc3)cc2CC(=O)N([C@H](C)CO)C[C@H]1C | 0.935 (inactive)
Cc1ccc(S(=O)(=O)N(C)C[C@@H]2Oc3c(NS(=O)(=O)c4ccc(F)cc4)cccc3C(=O)N([C@H](C)CO)C[C@@H]2C)cc1 | 1.01 (inactive)
Cc1cn([C@H]2C[C@H](F)[C@@H](CO)O2)c(=O)[nH]c1=O | 0.276 (inactive)
C[C@H](CO)N1C[C@H](C)[C@@H](CN(C)S(=O)(=O)c2cn(C)cn2)Oc2ccc(NC(=O)Nc3ccc(F)cc3)cc2CC1=O | 0.986 (inactive)
C[C@@H]1CCCCO[C@H](CN(C)Cc2ccc(C(F)(F)F)cc2)[C@H](C)CN([C@H](C)CO)C(=O)c2cc(NS(=O)(=O)c3ccc(F)cc3)ccc2O1 | 1.02 (inactive)
C[C@@H]1CCCCO[C@@H](CN(C)C(=O)Nc2ccc3c(c2)OCO3)[C@@H](C)CN([C@H](C)CO)C(=O)c2cc(NC(=O)Nc3ccc4c(c3)OCO4)ccc2O1 | 1.02 (inactive)
CO[C@@H]1[C@@H](OC(=O)c2ccc(C)[nH]2)[C@@H](O)[C@@H](Oc2ccc3c(c2C)OC(=O)[C@H](NC(=O)c2[nH]cc(CC(=O)Nc4cc5ccc(O[C@@H]6OC(C)(C)[C@H](OC)[C@@H](OC(=O)c7ccc(C)[nH]7)[C@H]6O)c(C)c5oc4=O)c2C)C3)CC1(C)C | 0.0629 (active)

Structure (SMILES) | relative growth
CCCCCc1ccccn1 | 0.974 (inactive)
Cc1noc(C)c1NC(=O)N(C)C[C@H]1Oc2c(NC(=O)C3CC3)cccc2C(=O)N([C@H](C)CO)C[C@@H]1C | 1 (inactive)
C[C@H]1CN([C@@H](C)CO)C(=O)c2c(c3ccccc3n2C)-c2ccccc2CO[C@@H]1CN(C)Cc1cccc(F)c1 | 0.962 (inactive)
C[C@@H]1CCCCO[C@H](CN(C)C(=O)Nc2ccccc2)[C@H](C)CN([C@@H](C)CO)C(=O)c2cc(NC(=O)c3ccccc3)ccc2O1 | 0.982 (inactive)
CC[C@@H](O)C[C@H]1CC[C@H]([C@@H](C)C(=O)O[C@@H](C)C[C@H]2CC[C@H]([C@@H](C)C(=O)O[C@@H](C)C[C@H]3CC[C@H]([C@@H](C)C(=O)O[C@@H](C)C[C@H]4CC[C@H]([C@@H](C)C(=O)O)O4)O3)O2)O1 | 1.06 (inactive)
CO[C@@H]1CN(C)C(=O)c2ccc(NC(=O)C3CCOCC3)cc2OC[C@@H](C)N(CC2CCOCC2)C[C@H]1C | 1.02 (inactive)
O=C(O)c1cn(C2CC2)c2cc(N3CCNCC3)c(F)cc2c1=O | 0.0478 (active)
C[C@@H]1CCCCO[C@@H](CN(C)S(=O)(=O)c2ccccc2)[C@@H](C)CN([C@H](C)CO)C(=O)c2cc(NC(=O)C3CCCCC3)ccc2O1 | 1.01 (inactive)
Cc1nc(CN)c(C)o1 | 0.995 (inactive)
C=CC1=C(C(=O)O)N2C(=O)[C@@H](NC(=O)/C(=N/O)c3csc(N)n3)[C@H]2SC1 | 0.0336 (active)
CCC1OC(=O)C(C)C(=O)C(C)C(OC2OC(C)CC(N(C)C)C2O)C(C)(OC)CC(C)C(=O)C(C)C2N(CCCCn3cnc(-c4cccnc4)c3)C(=O)OC12C (centres undefined) | 0.0499 (active)
COC1(NC(=O)C2SC(=C(C(N)=O)C(=O)O)S2)C(=O)N2C(C(=O)O)=C(CSc3nnnn3C)CSC21 (centres undefined) | 0.0448 (active)
CNC1CCC(c2ccc(Cl)c(Cl)c2)c2ccccc21.Cl (centres undefined) | 0.261 (inactive)
COC(=O)c1cn(CC(=O)N2CCN(C)CC2)nn1 | 0.978 (inactive)
Oc1c(Cl)cc(Cl)cc1Sc1cc(Cl)cc(Cl)c1O | 0.202 (inactive)
C[C@@H]1CCCCO[C@H](CN(C)S(=O)(=O)c2ccc(F)cc2)[C@H](C)CN([C@@H](C)CO)C(=O)c2cc(NC(=O)Nc3ccc4c(c3)OCO4)ccc2O1 | 1 (inactive)
COc1ccc(NC(=O)N(C)C[C@@H]2OCCCC[C@@H](C)Oc3ccc(NC(=O)Nc4ccccc4)cc3C(=O)N([C@H](C)CO)C[C@@H]2C)cc1 | 1.01 (inactive)
CC(C)NC(=O)N(C)C[C@@H]1Oc2ccc(NC(=O)CCC(F)(F)F)cc2CC(=O)N([C@H](C)CO)C[C@@H]1C | 0.959 (inactive)
C[C@@H]1CN([C@H](C)CO)C(=O)c2cccc(NC(=O)C3CC3)c2O[C@@H]1CN(C)S(=O)(=O)c1ccccc1 | 1.01 (inactive)
COc1ccc(S(=O)(=O)Nc2ccc3c(c2)C(=O)N([C@@H](C)CO)C[C@H](C)[C@@H](CN(C)S(=O)(=O)c2cn(C)cn2)OCCCC[C@H](C)O3)cc1 | 0.994 (inactive)

Structure (SMILES) | relative growth
CC(C)(O/N=C(\C(=O)N[C@@H]1C(=O)N2C(C(=O)O)=C(C[N+]3(CCNC(=O)c4ccc(O)c(O)c4Cl)CCCC3)CS[C@H]12)c1csc(N)n1)C(=O)O | 0.0469 (active)
CCOC(=O)c1ccc(N2NC(=O)/C(=C/c3ccc([N+](=O)[O-])o3)C2=O)cc1 | 0.984 (inactive)
CC(C)(C)CC(C)(C)c1ccc(OCCOCC[N+](C)(C)Cc2ccccc2)cc1.[Cl-] | 0.0469 (active)
Nc1nnc(C(=O)c2ccccc2N)s1 | 0.951 (inactive)
Cc1noc(C)c1NC(=O)Nc1ccc2c(c1)C(=O)N([C@H](C)CO)C[C@H](C)[C@@H](CN(C)C(=O)Nc1ccc(F)cc1)OCCCC[C@@H](C)O2 | 0.985 (inactive)
C[C@H](CO)N1C[C@H](C)[C@H](CN(C)C(=O)Nc2ccccc2)Oc2c(NC(=O)CCCCCC(=O)Nc3ccccc3N)cccc2C1=O | 0.992 (inactive)
C[C@@H]1CN([C@H](C)CO)C(=O)c2cc(NS(=O)(=O)c3cccs3)ccc2O[C@H]1CN(C)Cc1ccc(-c2ccccc2)cc1 | 0.997 (inactive)
Cc1noc(C)c1NC(=O)Nc1ccc2c(c1)C(=O)N([C@H](C)CO)C[C@@H](C)[C@H](CN(C)S(=O)(=O)c1cccs1)OCCCC[C@H](C)O2 | 0.988 (inactive)
Cc1ccc(S(=O)(=O)Nc2ccc3c(c2)C(=O)N([C@H](C)CO)C[C@H](C)[C@@H](CN(C)C(=O)C2CCCCC2)OCCCC[C@H](C)O3)cc1 | 0.998 (inactive)
C[C@@H]1CN([C@@H](C)CO)C(=O)c2cc(NC(=O)Nc3ccc(F)cc3)ccc2O[C@@H](C)CCCCO[C@@H]1CN(C)Cc1ccncc1 | 0.93 (inactive)
CCC(CC)c1ccc(O)cc1 | 0.994 (inactive)
Clc1ccc2sc(Sc3ccccc3)nc2c1 | 0.985 (inactive)
CN1CCC[C@H]1CO | 0.919 (inactive)
C[C@@H]1CCCCO[C@H](CN(C)S(=O)(=O)c2cn(C)cn2)[C@H](C)CN([C@H](C)CO)C(=O)c2cc(NS(C)(=O)=O)ccc2O1 | 1.02 (inactive)
CC1=C(C)C(=O)C(CCCCCCCCCC[P+](c2ccccc2)(c2ccccc2)c2ccccc2)=CC1=O | 0.308 (inactive)
C[C@@H]1CN([C@@H](C)CO)C(=O)c2cc(-c3cccc(C(=O)N(C)C)c3)cnc2O[C@H]1CN(C)S(=O)(=O)c1ccccc1 | 1.01 (inactive)
Cl.N=C(N)n1cccn1 | 0.042 (active)
CO[C@H]1CN(C)C(=O)c2cc(NC(=O)Nc3cccc(F)c3)ccc2OC[C@@H](C)N(C(=O)Nc2c(C)noc2C)C[C@H]1C | 0.978 (inactive)
COc1cc(N2CCC3(CC2)CNC(=O)CO3)ncn1 | 0.968 (inactive)
